The values below come from PubChem BioAssay (Tox21).

Results filed as inconclusive are left out. A number with no mark means an inactive call. Activity calls are given as the source filed them. Calls follow the shape of the dose curve; as a rule, active = well fitted cell-killing curve with a large enough effect in the repeat runs; inconclusive = weak or mixed curves, or effect the other way; inactive = flat fitted curve, though single readings scatter.
% is scaled to controls: 0 for no effect and ±100 for the full control effect; potency is read from the fitted curve at half-maximal effect.

The assay can be described thus: qHTS RealTime-Glo MT Cell Viability Assay in HepG2 cells - 40 hour (AID 1224870). Also: nearly all actives have a fitted effect of over 50% in size. To be noted: RealTime-Glo luminescence; series mostly up to 76.8 µM; activity change, negative = cytotoxic: at the top concentration. From the text: National Center for Advancing Translational Sciences [NCATS]
NIH Chemical Genomics Center [NCGC]
U.S. Environmental Protection Agency [EPA]
National Institutes of Environmental Health Sciences [NIEHS]
National Toxicology Program [NTP]
U.S. Food and Drug Administration [FDA]
Measure of cell viability is critical in the cell-base assay. Analysis of cell viability is necessary for the characterization of cell responses to cytotoxic drugs and environmental stress. A RealTime-Glo MT Cell Viability Assay to monitor cell viability in real time of continues cell culture during 40 hours of compound treatment was used to screen Tox21 10K library compounds in HepG2 cells. The RealTime-Glo MT Cell Viability Assay is a nonlytic, homogeneous, bioluminescent method to measure cell viability in real time using a simple, plate-based method. The assay involves adding NanoLuc luciferase and a cell-permeant prosubstrate to cells in culture. Viable cells reduce the proprietary prosubstrate to generate a substrate for NanoLuc luciferase. This substrate diffuses from cells into the surrounding culture medium, where it is rapidly used by the NanoLuc Enzyme to produce a luminescent signal. The signal correlates with the number of viable cells, making the assay well suited for cytotoxicity studies.
Tox21 Assay Protocol Summary:
The mixture of HepG2 cell suspension and reagents were dispensed at 600cells/6 ul/well in 1536-well tissue culture treated black solid bottom plates using a Multidrop dispenser. After the assay plates were incubated at a 37 C/5% CO2 incubator for 5 hours, 23 nL of compounds dissolved in DMSO, positive and negative controls was transferred to the assay plate by a pintool work station. The plates were incubated at 37 C for 40 hours. The luminescence intensity were measured at 0h, 8h, 16h, 24h, 32h and 40h time points using ViewLux plate reader during compound treatment.
(In general: Quantitative high-throughput screening tests each substance at several concentrations.)
`CCCCCCCC/C=C\CCCCCCCC(N)=O`: the “activity change, negative = cytotoxic” value was 2.49%.

On to `Nc1cnn([C@@H]2O[C@H](CO)[C@@H](O)[C@H]2O)c(=O)n1`, for which the “activity change, negative = cytotoxic” value was -0.127%.

For the compound `c1ccc(CNCc2ccccc2)cc1`, the “activity change, negative = cytotoxic” value was -0.464%.

`CC(C(=O)O)c1ccc(C(=O)c2ccccc2)s1` (stereo not given): the “activity change, negative = cytotoxic” value was 4.35% [at 35.3 µM].

Consider `Nc1nc(CC(=O)O)cs1`, for which the “activity change, negative = cytotoxic” value was -7.73%.

In the case of `CCOc1ccc(NC(=O)CC(C)=O)cc1`, the “activity change, negative = cytotoxic” value was -0.426%.

`CCCCOc1cc(C(=O)OCCN(CC)CC)ccc1N`: the “activity change, negative = cytotoxic” value is -0.472% [at 35.3 µM].

As to `CCCCCCCCCC(=O)OCC`, the “activity change, negative = cytotoxic” value is -1.42%.

On to `CC(=O)OCCc1ccccc1`, for which the “activity change, negative = cytotoxic” value was 0.401%.

For `CN1CCC[C@@H]1c1cccnc1`, the “activity change, negative = cytotoxic” value was -1.87% [at 35.3 µM].

With `C#CCOC(=O)[C@@H](C)Oc1ccc(Oc2ncc(Cl)cc2F)cc1`, the “activity change, negative = cytotoxic” value is 3.18%.

`CC(C)c1cccc(C(C)C)c1NC(=O)NS(=O)(=O)c1cc(C(C)(C)O)co1`: the “activity change, negative = cytotoxic” value was 0.979%.

Regarding `C[C@H](CCC(=O)O)[C@H]1CC[C@H]2[C@@H]3[C@H](O)C[C@@H]4C[C@H](O)CC[C@]4(C)[C@H]3CC[C@]12C`, the “activity change, negative = cytotoxic” value was -1.23%.

Turning to `CCN(CC)C(C)CN1c2ccccc2Sc2ccccc21` (stereo not given), the “activity change, negative = cytotoxic” value is -2.56% [at 35.3 µM].

For `CC(CN)CCCN` (stereo not given), the “activity change, negative = cytotoxic” value is 0.529%.

On to `O=C(C(=O)c1ccc(Br)cc1)c1ccc(Br)cc1`, for which the activity change, negative = cytotoxic is 6.88% [at 15.8 µM].

In the case of `O=C(NN1CCCC1)NS(=O)(=O)c1ccc(Cl)cc1`, the “activity change, negative = cytotoxic” value is 1.31% [at 35.3 µM].

Regarding `Cn1c(=O)c2c(ncn2CC(O)CO)n(C)c1=O` (stereo not given), the “activity change, negative = cytotoxic” value was -0.811% [at 35.3 µM].

Consider `O=S1(=O)N=C(O)c2ccccc21`, for which the “activity change, negative = cytotoxic” value is 1.83% [at 35.3 µM].

As to `CCCCCCCCCCCCCCCCCBr`, the activity change, negative = cytotoxic was 11.3% [at 15.8 µM].

`S=C(S)NCCNC(=S)S`: the “activity change, negative = cytotoxic” value is 26.9%.

`Cc1ccccn1`: the “activity change, negative = cytotoxic” value was -1.66%.

As to `CCCc1ccccc1`, the “activity change, negative = cytotoxic” value was 0.922%.

On to `CN(C)CC/C=C1\c2ccccc2COc2ccccc21`, for which the “activity change, negative = cytotoxic” value is -6.05% [at 35.3 µM].

In the case of `Cc1ccc(C)o1`, the “activity change, negative = cytotoxic” value was -1.14%.

Regarding `Nc1ccc(C(=O)Nc2ccccc2N)cc1`, the Potency was 13.4 µM (active).

For `CC(C)(C)c1cc(CO)cc(C(C)(C)C)c1O`, the “activity change, negative = cytotoxic” value is 0.778%.

With `OCCC1CCCCN1` (stereo not given), the “activity change, negative = cytotoxic” value is -1.3%.

Consider `C=C(C)C(=O)OCCOc1ccccc1`, for which the “activity change, negative = cytotoxic” value is 1.14%.

Regarding `CCN1CCC[C@H]1CNC(=O)c1c(OC)ccc(Br)c1OC`, the “activity change, negative = cytotoxic” value was 2.1% [at 35.3 µM].

In the case of `O=C(Nc1ccccc1)OCC(CN1CCCCC1)OC(=O)Nc1ccccc1` (stereo not given), the “activity change, negative = cytotoxic” value was -20.6% [at 35.3 µM].

In the case of `SC1CCCC1`, the “activity change, negative = cytotoxic” value is -0.33%.

Take `O=C(c1ccc(O)cc1)c1ccc(O)cc1`: the “activity change, negative = cytotoxic” value is -2.75%.

Regarding `CCCCc1cc2ccccc2c(OCCN(C)C)n1`, the “activity change, negative = cytotoxic” value is -20.8% [at 35.3 µM].

Consider `CC[C@@H]1C[C@H](N(Cc2cc(C(F)(F)F)cc(C(F)(F)F)c2)C(C)=O)c2cc(C(F)(F)F)ccc2N1C(=O)OC(C)C`, for which the “activity change, negative = cytotoxic” value is -21.4%.

As to `O=C(O)Cc1sc(-c2ccccc2)nc1-c1ccc(Cl)cc1`, the “activity change, negative = cytotoxic” value was 2.55% [at 35.3 µM].

Consider `O=C(O)/C=C/c1cnc[nH]1`, for which the “activity change, negative = cytotoxic” value was -1.22%.

Consider `COC(=O)C(C)=O`, for which the “activity change, negative = cytotoxic” value is 9.01%.

As to `CN(C)CCCNCCCN`, the “activity change, negative = cytotoxic” value is -1.63%.

For the compound `CC(=O)Nc1ccc(/C=N/NC(N)=S)cc1`, the “activity change, negative = cytotoxic” value was 3.54% [at 35.3 µM].
